Results taken from PubChem BioAssay AID590 (National Center for Advancing Translational Sciences (NCATS), 2007).
The campaign covered roughly 59,000 compounds. About 6,500 (11%) were called active. Not shown: some 15% with an inconclusive outcome. Cut-off read from the data, not from the text of the source: active = max dye-equivalent concentration above about 10 nM; inconclusive = mostly about 1.1 nM to 9.6 nM; inactive = weaker than that. This excerpt belongs to a sample that is enriched for actives. Some structures have more than one record in an assay (separate samples or runs), and their calls can disagree.

Assay: qHTS Assay for Spectroscopic Profiling in A350 Spectral Region
Conditions: Compound autofluorescence, 340/450 nm, Alexa 350 dye-equivalents; active compounds read high
Excerpt: NIH Molecular Libraries Screening Centers Network [MLSCN]
NIH Chemical Genomics Center [NCGC]
Occasionally, the artifactual effect may originate from the compounds own spectral or other biophysical properties which generally tend to track its assay concentration. Pre-screening/profiling the library with respect to the compounds spectral properties should help one exclude false positives early on. While the most informative fluorescent profiling data set is obtained by performing a full excitation and emission scan of each well by using a monochromator-based plate reader, such an approach is practical only on a very limited scale as scanning each well requires long time. An alternative approach, applied here, is to perform plate reader scans using selected excitation and emission wavelength pairs to generate a multidimensional relational database that correlates compound concentration and the respective relative fluorescence intensity at a given wavelength set. A standard curve of Alexa 350 (A 350) present on each plate as six-point concentration series, was used to compute a normalized fluorescence response, termed dye-equivalent concentration, for each compound at each concentration.
NCGC Assay Protocol Summary:
100 mM Tris buffer, pH 8.0
The wells in columns 1 through 4 of a Kalypsys polypropylene 1536-well compound plate were filled with standard solutions of fluorophore corresponding to the spectral region of interest. Solutions of A 350 were placed in the following wells: I1, J1: 3 mM, I2, J2: 300 uM, I3, J3: 30 uM, I4, J4: zero (DMSO), K1, L1: 3 uM, K2, L2: […], K3, L3: 300 nM, K4, L4: zero (DMSO).
Six uL of buffer were dispensed to 1536-well Greiner black plates. Compounds and dye standards (23 nL) were transferred via Kalypsys PinTool. The plates were incubated for 15 min at room temperature, and then read on ViewLux (Perkin-Elmer) High-throughput CCD imager using 340 nm and 450 nm excitation and emission filter set.
Keywords: NIH Roadmap, MLSCN, MLI, MLSMR, qHTS, NCGC, A350, A-350, Fluorescent Profiling.

Compound	max dye-equivalent concentration	outcome
C[C@@]12CC[C@H](O)C[C@@H]1CC[C@@H]1[C@@H]2CC[C@@]2(C)[C@@H](C3=CC(=O)OC3)[C@H](O)C[C@]12O	inactive	
C[C@@]12CC[C@H]3[C@@H](CC[C@]4(O)C[C@H](O)CC[C@@]34C=O)[C@]1(O)CC[C@@H]2C1=CC(=O)OC1	inactive	
CC(C)(O)/C=C\C(=O)[C@](C)(O)[C@H]1[C@H](O)C[C@]2(C)[C@@H]3CC=C4[C@@H](C=C(O)C(=O)C4(C)C)[C@]3(C)C(=O)C[C@@]12C	inactive	
CC(=O)O[C@H]1CC[C@@]2(C)[C@@H](CC[C@H]3[C@H]2CC(=O)[C@]2(C)[C@@H]3C[C@@H](N3CC3)[C@H]2C(C)=O)C1	inactive	
CS(=N)(=O)CC[C@H](N)P(=O)(O)O (stereo partly specified)	inactive	
N[C@H](C(=O)O)c1cc(=O)[nH]o1	inactive	
CC[C@@](O)(C(=O)O)c1cc2n(c(=O)c1CO)Cc1cc3ccccc3nc1-2	920 nM (active)	
O=C(O)C(=O)Cc1ccc2c(c1)OCO2	inactive	
c1csc(CN2CCCC3(CCNCC3)C2)n1	inactive	
N[C@@H](Cc1c[nH]c2ccccc12)c1nnc(SCc2c(F)cccc2Cl)o1	inactive	
CCN1c2nc3c(C)cccn3c(=O)c2CC2(C(=O)N(C)C(=O)N(C)C2=O)C1C (stereo unspecified)	38 nM (active)	
CN1[C@@H]2CC[C@H]1CC(OC(=O)c1cc(Cl)cc(Cl)c1)C2 (stereo partly specified)	inactive	
C[C@H]1CC[C@@]2(NC1)O[C@@H]1C[C@H]3[C@@H]4CC=C5C[C@@H](O)CC[C@]5(C)[C@@H]4CC[C@]3(C)[C@@H]1[C@@H]2C	inactive	
C[C@H](Br)C(=O)N[C@H](CO)C(=O)O	inactive	
O=C(Nc1cccc(F)c1)N1CC[C@@]2(CCCN(C(=O)Oc3ccccc3)C2)C1	inactive	
C=CCN1C(=O)C2(C(C(=O)OCC)=C(N)Oc3c2c(=O)oc2ccccc32)c2ccccc21 (stereo unspecified)	inactive	
CCCCCCN=C(CC)c1c(O)n(CCCC)c(=O)[nH]c1=O	inactive	
C[C@]12CC[C@H](O)CC1=CC[C@@H]1[C@H]2CC[C@]2(C)C(=O)CC[C@H]12	inactive	
O=C(c1cc(-c2ccncc2)nc2ccccc12)N1CCC2(CC1)OCCO2	inactive	
O=C1C2CCN(CC2)C1(CO)CO	inactive	
NC[C@H](O)c1ccc(O)cc1	inactive	
c1ccc(CN2CC[C@@]3(CCCNC3)C2)cc1	13 nM (active)	
CCOC(=O)c1c(-c2ccccc2)oc2ccc(OC(=O)N(C)C)cc12	53 nM (active)	
NCCc1c[nH]c2ccc(O)cc12	inactive	
CC1=CC(=O)C2=C(C)C[C@H](O)[C@@H]3[C@@H](OC(=O)[C@H]3C)[C@H]12	inactive	

Compound	max dye-equivalent concentration	outcome
COC(=O)COc1cc(C)cc2oc(=O)c3c(c12)CCCC3	inactive	
c1ccc2c(c1)[I+]c1ccccc1-2	inactive	
CC(=O)c1c(O)c(C)c(O)c(Cc2c(O)c3c(c(C(=O)/C=C\c4ccccc4)c2O)OC(C)(C)C=C3)c1O	inactive	
NCCc1ccc(S(=O)(=O)F)cc1	inactive	
CN1CCN(C(=O)O[C@@H]2c3nccnc3C(=O)N2c2ccc(Cl)cn2)CC1	inactive	
CSC1=NP(=S)(SC)N(C)c2nc3n(c21)CCC3 (stereo unspecified)	26 nM (active)	
O=C(c1cc2nc(-c3ccccc3)cc(-c3ccccc3)n2n1)N1CCC2(CC1)OCCO2	48 nM (active)	
CCN1C[C@]2(C)CC[C@H](O)[C@@]34[C@@H]5CC6[C@@H](OC)C[C@@](O)([C@@H]5[C@@H]6O)[C@H](C[C@@H]23)[C@H]14	inactive	
CCN(CC)CCn1ncc2c(N)ncnc21	inactive	
CC(C)CCC1(CCN)C(=O)NC(=O)NC1=O	inactive	
C[C@]12CC[C@H](O)C[C@@H]1CC[C@H]1[C@H]2CC[C@]2(C)C(=O)CC[C@@H]12	64 nM (active)	inactive
CCOC(=O)c1c(N)n(Cc2ccccc2)c2nc3ccccc3nc12	1500 nM (active)	
Cc1cccc(-n2c(C)nc3cc(C(=O)N4CCC5(CC4)OCCO5)ccc32)c1	inactive	
CC[N+]1(C)CCCC(OC(=O)C(O)(c2ccccc2)c2ccccc2)C1 (stereo unspecified)	inactive	
NCC[Se][Se]CCN	inactive	
C[N+]1(C)C2CC(OC(=O)C(CO)c3ccccc3)CC1[C@@H]1O[C@H]21 (stereo partly specified)	inactive	
NC(=O)c1ccc(OC[C@H](O)CN2CC=C(c3ccc(F)cc3)CC2)cc1	inactive	
C/C(CCc1c[nH]c2ccccc12)=N\O	16 nM (active)	
CC(C)(O)[C@H]1[C@H]2OC(=O)[C@@H]1[C@]1(O)C[C@H]3O[C@]34C(=O)O[C@H]2[C@]14C	inactive	
c1csc(CN2CC3(CCNCC3)C2)n1	inactive	
Cc1ccc(Cn2nnnc2CN2CCC(n3nnc4ccccc43)CC2)cc1	inactive	
c1ccc(N2CC[C@@]3(CCCNC3)C2)nc1	inactive	
COc1cc(C[C@H](C)N)c(OC)cc1I	inactive	
Cc1ccc(S(=O)(=O)O[C@H]2CN3CCC2CC3)cc1	inactive	
CC[C@]1(O)C(=O)OCc2c1cc1n(c2=O)Cc2cc3ccccc3nc2-1	2600 nM (active)	
